We go through 24 compounds from PubChem BioAssay (Tox21).

A short description of assay [1]: qHTS assay to identify small molecule antagonists of the sonic hedgehog signaling (Shh) pathway (AID 1259369; calls by dose curve; also: nearly all actives have a fitted effect of over 45% in size; also: potency is read from the fitted curve at half-maximal effect). In a few lines: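 Cells are plated and held 4hr at 37 C, compounds (DMSO) are pinned in, conditioned medium is added to stimulate the pathway, and after 24hr luciferase reagent is added for 30min before luminescence is read.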
In assay [2] the target is Estrogen receptor beta (Homo sapiens) (UniProt Q92731). The assay is described as follows: qHTS assay to identify small molecule agonists of the estrogen receptor beta (ER-beta) signaling pathway (AID 1259377; active = well fitted activation curve with a large enough effect in the signal ratio in the repeat runs, not every such curve was filed as active; the % refers to the signal ratio). In a few lines:
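Reporter cells (HEK293T, ER-beta-UAS-bla) receive compounds or DMSO after a 6 hr pre-incubation. They then incubate 16 hr at 37C/5% CO2, and fluorescence from LiveBLAzer B/G substrate is measured after 2 hours at room temperature.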
On the technique in general: qHTS replaces the single test concentration by a dilution series.

The target is the same in assay [3]. The assay is described as follows: qHTS assay to identify small molecule antagonists of the estrogen receptor beta (ER-beta) signaling pathway (AID 1259378; active = well fitted inhibition curve with a large enough effect in the signal ratio in the repeat runs, not every such curve was filed as active; the % refers to the signal ratio). In short, it runs like this: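 ER-beta-UAS-bla HEK293T (GripTite) cells in 2% charcoal-stripped FBS medium were preincubated 6 hr at 37C, dosed with compound, then stimulated with 1 nM E2 (final) for 16 hr; beta-lactamase reporter read by B/G FRET fluorescence after 2 hr substrate loading.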

A short description of assay [4]: qHTS assay to identify small molecule agonists of the androgen receptor (AR) signaling pathway in the presence of an antagonist - cell viability counter screen (AID 1259379). Also: series mostly up to about 92 µM; nearly all actives have a fitted effect of over 25% in size. In short, it runs like this: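 Cytotoxicity is assessed by CellTiter-Fluor in MDA-kb2 cells carrying an MMTV-driven luciferase reporter. Cells receive 3.0uM nilutamide plus compounds at 15 concentrations and incubate 16 hr at 37C without CO2 before fluorescence reading.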

Assay [5] in a line: qHTS assay to identify small molecule agonists of the estrogen receptor beta (ER-beta) signaling pathway - cell viability counter screen (AID 1259380). Also: nearly all actives have a fitted effect of over 30% in size. In short, it runs like this: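 Cytotoxicity is measured in parallel with the reporter screen: after 16 hr compound exposure at 37C and a 2 hr LiveBLAzer step, CellTiter-Glo is added to the same ER-beta-UAS-bla HEK293T wells and luminescence read after 30 min.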

Assay [6] in a line: qHTS assay to identify small molecule antagonists of the estrogen receptor beta (ER-beta) signaling pathway - cell viability counter screen (AID 1259382). Also: series mostly up to about 92 µM; nearly all actives have a fitted effect of over 55% in size. In a few lines: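 Cytotoxicity counter screen multiplexed with the beta-lactamase antagonist assay: GripTite HEK293T ER-beta-bla cells were treated 16 hr with test chemicals in the presence of 1nM 17-beta-estradiol, and viability was measured by CellTiter-Glo.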

Assay [7] is described as follows: qHTS assay to identify small molecule agonists of the sonic hedgehog signaling (Shh) pathway (AID 1259368; calls by dose curve;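 also: NIH/3T3-derived 3T3Gli1-Luc cells carrying a stable Gli1-driven firefly luciferase reporter; series mostly up to about 92 µM; nearly all actives have a fitted effect of over 15% in size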). In a few lines:
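Cells of a mouse NIH/3T3 clone stably expressing luciferase under the Gli1 transcriptional response element are exposed to test chemicals for 24 hr at 37 C. Pathway activation is detected as a rise in luminescence.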

Assay [8] deals with Estrogen receptor (Homo sapiens) (UniProt P03372). The assay is described as follows: qHTS assay to identify small molecule agonists of the estrogen receptor alpha (ER-alpha) signaling pathway in the presence of an antagonist (AID 1259383; calls by dose curve; also: top concentration of the series differs between compounds; nearly all actives have a fitted effect of over 15% in size). In a few lines: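 Agonist-mode confirmation in the presence of the ER antagonist ICI-182,780 at 10.0nM final. Breast-derived VM7Luc4E2 reporter cells were exposed to compounds for 22hr, and ERE-driven luciferase was quantified by luminescence.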

Assay [9] in a line: qHTS assay to identify small molecule agonists or antagonists of the thyroid stimulating hormone receptor (TSHR) signaling pathway - wild type cell line counter screen (AID 1259384; calls by dose curve). In short, it runs like this:
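Wild-type HEK293 cells were plated 18 h at 37 C/5% CO2, pin-dosed with compound plus Ro20-1724 medium, held 30 min at room temperature, then given cAMP-d2 and anti-cAMP-cryptate; fluorescence was read after 1 h. Fifteen concentrations, triplicate.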

Assay [10] deals with Androgen receptor (Homo sapiens) (UniProt P10275). The assay can be described thus: qHTS assay to identify small molecule agonists of the androgen receptor (AR) signaling pathway in the presence of an antagonist (AID 1259381; calls by dose curve; also: nearly all actives have a fitted effect of over 15% in size). An excerpt:
National Center for Advancing Translational Sciences [NCATS] NIH Chemical Genomics Center [NCGC] U.S. Environmental Protection Agency [EPA] National Institutes of Environmental Health Sciences [NIEHS] National Toxicology Program [NTP] Assay overview: Androgen receptor (AR) is an important member of nuclear receptor family. Its signaling plays a critical role in AR-dependent prostate cancer and other androgen related diseases. Considerable attention has been given in the past decades to develop methods to study and screen for the environmental chemicals that have the potential to interfere with metabolic homeostasis, reproduction, developmental and behavioral functions. Therefore AR binding assay for screening against androgen agonists and antagonists can be used to identify potential endocrine disruptors. MDA-kb2 cells (from ATCC, deposited by Wilson et al.) are human breast carcinoma cells that were stably transfected with a luciferase reporter gene under control of the MMTV promoter that contains response elements for both androgen receptor (AR) and glucocorticoid receptor (GR). This particular screening for measuring luciferase reporter gene activity using MDA-kb2 cells against Tox21 10K library compounds is a confirmation study on agonist mode screening in the presence of AR-antagonist compound (Nilutamide) at 3.0uM final concentration.
Assay Protocol Summary: MDA-kb2 cells (cells cultured without CO2) were dispensed at 3,000 cells/well in 4uL of culture medium into white wall/solid-bottom 1536-well plates (Corning Life Sciences, Corning, NY) using a Multidrop Combi (Thermo Fisher Scientific Inc., Waltham, MA) dispenser. The assay plates were incubated at 37C and 0% CO2 for 5hr. One uL of 3.0uM (final concentration) Nilutamide or assay buffer was added using two separate tips of Flying Reagent Dispenser (FRD, Aurora Discovery, San Diego, CA). Then 23nL of compounds dissolved in DMSO at 15 concentrations and positive controls were transferred to the assay plates using a Pintool station (Wako, San Diego, CA). The assay plates were incubated at 37C and 0% CO2 for 16hr. For luciferase read, 4uL/well ONE-Glo reagent (Promega Corporation, Madison, WI) was added to each well of the assay plates using FRD. After 30min incubation at room temperature, the luminescence signal was measured using a ViewLux plate reader (PerkinElmer, Shelton, CT).

The structures appear in SMILES notation. Inconclusive results are not listed. Some compounds were tested as several samples or in several runs, with calls that do not always agree. Active and inactive are the calls of the source. Unless noted, calls follow the shape of the dose curve; as a rule, active = well fitted curve in the direction sought with a large enough effect in the repeat runs; inconclusive = weak or mixed curves; inactive = no such curve, though single readings can be large; an effect the other way counts as inactive or inconclusive.

Sequence of Estrogen receptor (Homo sapiens) (P03372 whole entry, looked up): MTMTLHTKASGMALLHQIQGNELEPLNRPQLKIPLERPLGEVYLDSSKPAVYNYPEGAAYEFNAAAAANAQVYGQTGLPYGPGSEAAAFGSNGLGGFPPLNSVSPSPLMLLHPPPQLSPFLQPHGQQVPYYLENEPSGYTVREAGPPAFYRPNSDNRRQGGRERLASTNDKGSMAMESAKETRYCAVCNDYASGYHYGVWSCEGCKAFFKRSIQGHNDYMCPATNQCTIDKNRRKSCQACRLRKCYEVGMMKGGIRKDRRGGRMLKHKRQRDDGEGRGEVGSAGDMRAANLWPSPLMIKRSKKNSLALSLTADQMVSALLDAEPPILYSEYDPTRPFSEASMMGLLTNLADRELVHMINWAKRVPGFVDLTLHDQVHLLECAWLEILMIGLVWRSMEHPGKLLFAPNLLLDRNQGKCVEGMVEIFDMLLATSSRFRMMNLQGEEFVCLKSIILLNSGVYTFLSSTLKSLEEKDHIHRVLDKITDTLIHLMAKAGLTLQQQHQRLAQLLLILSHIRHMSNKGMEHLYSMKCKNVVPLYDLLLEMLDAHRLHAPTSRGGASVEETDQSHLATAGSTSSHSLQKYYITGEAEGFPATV
Sequence of Estrogen receptor beta (Homo sapiens) (Q92731 whole entry, looked up): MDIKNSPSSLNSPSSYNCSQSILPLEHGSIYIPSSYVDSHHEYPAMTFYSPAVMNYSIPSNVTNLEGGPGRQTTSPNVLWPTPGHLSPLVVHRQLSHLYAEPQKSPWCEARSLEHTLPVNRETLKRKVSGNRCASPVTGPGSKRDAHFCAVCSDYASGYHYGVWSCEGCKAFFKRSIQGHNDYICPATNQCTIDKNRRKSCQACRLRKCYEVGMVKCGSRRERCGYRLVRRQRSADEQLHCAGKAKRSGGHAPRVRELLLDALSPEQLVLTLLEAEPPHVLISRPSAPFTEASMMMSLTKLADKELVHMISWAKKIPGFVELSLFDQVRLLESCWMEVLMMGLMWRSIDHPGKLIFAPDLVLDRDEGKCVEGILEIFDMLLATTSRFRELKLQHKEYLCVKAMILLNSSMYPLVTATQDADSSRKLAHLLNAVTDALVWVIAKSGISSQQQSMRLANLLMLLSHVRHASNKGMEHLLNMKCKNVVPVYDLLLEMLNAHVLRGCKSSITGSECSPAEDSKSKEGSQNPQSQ
Sequence of Androgen receptor (Homo sapiens) (P10275 whole entry, looked up): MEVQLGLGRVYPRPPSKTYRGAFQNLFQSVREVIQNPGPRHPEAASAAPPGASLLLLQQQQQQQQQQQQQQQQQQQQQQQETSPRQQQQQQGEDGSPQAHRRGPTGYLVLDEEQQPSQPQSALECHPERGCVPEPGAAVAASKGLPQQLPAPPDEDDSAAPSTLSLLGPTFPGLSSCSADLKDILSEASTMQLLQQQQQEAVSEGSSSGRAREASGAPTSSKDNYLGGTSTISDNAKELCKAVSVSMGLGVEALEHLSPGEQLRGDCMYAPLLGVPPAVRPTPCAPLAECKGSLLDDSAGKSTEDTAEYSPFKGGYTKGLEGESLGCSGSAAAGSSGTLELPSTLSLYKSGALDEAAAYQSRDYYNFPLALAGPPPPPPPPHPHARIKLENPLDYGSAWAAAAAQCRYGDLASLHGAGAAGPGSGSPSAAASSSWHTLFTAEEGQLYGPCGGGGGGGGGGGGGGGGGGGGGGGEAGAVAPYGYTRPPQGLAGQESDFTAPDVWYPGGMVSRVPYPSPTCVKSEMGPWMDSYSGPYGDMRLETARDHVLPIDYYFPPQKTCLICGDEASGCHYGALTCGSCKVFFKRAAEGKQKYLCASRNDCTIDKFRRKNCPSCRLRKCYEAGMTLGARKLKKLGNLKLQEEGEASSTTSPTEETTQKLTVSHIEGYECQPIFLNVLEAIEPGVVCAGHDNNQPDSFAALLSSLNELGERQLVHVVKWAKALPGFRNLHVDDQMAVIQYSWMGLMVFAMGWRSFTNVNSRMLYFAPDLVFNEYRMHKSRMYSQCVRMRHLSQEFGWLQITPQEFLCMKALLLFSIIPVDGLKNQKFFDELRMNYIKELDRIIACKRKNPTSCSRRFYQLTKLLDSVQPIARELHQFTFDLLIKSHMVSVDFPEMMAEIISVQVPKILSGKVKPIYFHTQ

Consider `CN(C)C(=O)C(c1ccccc1)c1ccccc1`, for which the Potency entry in assay [1], in [2], in assay [4] and in [5] was “inactive” in each case. Besides, the compound was called inactive in assay [3] and in assay [6].

With `Sc1ccccc1`, the result in assay [7], in assay [6], in assay [8] and in [9] was inactive. The Potency result in assay [1], in assay [4] and in assay [5] was “inactive” throughout.

`Cc1cccc(C)c1NC(=O)CN1CCCC1=O`: the Potency result in [1], in assay [2], in assay [4] and in assay [5] was “inactive” each time. For the same compound, the result in [3] and in assay [6] was inactive.

In the case of `Cl[C@H]1OCCO[C@@H]1Cl`, the compound was called inactive in assay [7] and in [6]. For the same compound, the Potency result in assay [1], in assay [4] and in assay [5] was “inactive” in each case.

Turning to `CC[N+](=O)[O-]`, the compound was called inactive in assay [7], in assay [3], in [6] and in assay [9]. In addition, the Potency result in [1], in [2], in assay [4] and in assay [5] was “inactive” each time.

In the case of `FC(F)(F)c1ccc(Cl)cc1`, the Potency result in assay [1], in [2], in assay [4] and in assay [5] was “inactive” in each case. In addition, the outcome in [3] and in assay [6] was inactive.

With `ClCCOCCCl`, the compound was called inactive in assay [7], in assay [3], in assay [6] and in assay [9]. Moreover, the Potency result in assay [1], in assay [2], in assay [4] and in assay [5] was “inactive” in each case.

Take `Cc1cc(Cl)ccc1OC(C)C(=O)O` (centres undefined): the Potency result in assay [1], in [2], in assay [4] and in assay [5] was “inactive” each time. The result in assay [3] and in assay [6] was inactive.

Take `O=C(O)CCCc1ccc(N(CCCl)CCCl)cc1`: the result in assay [7], in assay [6], in [8] and in assay [9] was inactive. The Potency result in assay [1], in [4] and in assay [5] was “inactive” each time.

In the case of `O=[N+]([O-])c1ccc(Cl)c(Cl)c1`, the outcome in assay [7], in assay [6] and in assay [9] was inactive. The Potency entry in assay [1], in assay [4] and in assay [5] was “inactive” in each case.

Turning to `[N-]=[N+]=CC(=O)OC[C@H](N)C(=O)O`, the outcome in assay [7], in assay [6] and in assay [9] was inactive. The Potency result in assay [1], in [4] and in assay [5] was “inactive” throughout.

On to `CCOC(=O)CC(SP(=O)(OC)OC)C(=O)OCC` (centres undefined), for which the Potency entry in [1], in assay [2], in [4] and in assay [5] was “inactive” in each case. Also, the result in assay [3] and in assay [6] was inactive.

Turning to `Cc1cccc(N)c1`, the compound was classed as inactive in [7] and in assay [6]. Besides, the Potency result in [1], in assay [4] and in assay [5] was “inactive” each time.

As for `Nc1cccc(Cl)c1`, the outcome in [7], in assay [3], in assay [6] and in [9] was inactive. Besides, the Potency entry in assay [1], in assay [2], in assay [4] and in assay [5] was “inactive” throughout.

Consider `O=C(O)Cc1ccccc1`, for which the compound was classed as inactive in assay [7] and in [6]. The Potency result in [1], in assay [4] and in assay [5] was “inactive” in each case.

Take `CCOP(=S)(OCC)Oc1ccc([N+](=O)[O-])cc1`: the result in [7] and in assay [6] was inactive. The Potency entry in [1], in assay [4] and in [5] was “inactive” each time.

On to `CN(C)C(=O)Cl`, for which the outcome in assay [7], in [6] and in assay [8] was inactive. In addition, the Potency result in assay [1], in [4] and in assay [5] was “inactive” in each case.

Take `CC(C)(C)C(=O)CCl`: the Potency result in assay [1], in assay [2], in [4] and in assay [5] was “inactive” in each case. Moreover, the compound was called inactive in assay [3], in [10], in assay [6] and in [9].

Take `COc1nc(NC(C)C)nc(NC(C)C)n1`: the result in assay [7], in assay [3] and in assay [6] was inactive. Moreover, the Potency entry in assay [2], in [4] and in assay [5] was “inactive” throughout.

Consider `Cc1ccc(O)c(C)c1`, for which the Potency result in assay [1], in assay [2], in assay [4] and in assay [5] was “inactive” in each case. In addition, the compound was called inactive in [3] and in assay [6].

Regarding `O=[N+]([O-])c1ccc(Cl)cc1`, the Potency in assay [1] is 42.9 µM (active) and inactive. In addition, the Potency entry in assay [2], in assay [4] and in [5] was “inactive” each time. Moreover, the compound was called inactive in assay [3], in assay [6] and in assay [9].

As to `Cc1cc(O)ccc1Cl`, the Potency entry in assay [1], in [2], in [4] and in [5] was “inactive” each time. In addition, the compound was called inactive in assay [3] and in assay [6].

As for `Cc1ccccc1N`, the Potency result in [1], in assay [4] and in assay [5] was “inactive” throughout. Besides, the compound was called inactive in assay [6] and in assay [9].

As for `CNC(=O)O/N=C/C(C)(C)SC`, the Potency entry in [1], in assay [4] and in assay [5] was “inactive” each time. Moreover, the result in assay [6] and in assay [9] was inactive.
